Sampled rows, rich in hits. Any-hit rate of the full collection: about 3.2%.
MEKK3 PB1 HTS = modulators (inhibitors or enhancers) of MEK5 binding to human MEKK3 PB1 domain; AID 1529; Q99759; binding response (% of control), % at 10 µM; bead-based flow cytometry, Alexa488-MEK5 binding to MEKK3; actives lie on both sides; 0 = blocked by unlabeled MEK5, 100 = vehicle; hit rate 1.4% among 290,000;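 active = binding response more than 3 SD above or below the average of its plate-row segment, actives on both sides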;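 also: Alexa488 bead fluorescence after subtracting the streptavidin-only scavenger bead signal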
CendR NRP1 mod = alters CendR peptide binding to human NRP-1 | O14786 | FAM-RPARPAR peptide binding to NRP-1, fluorescence polarization | inhibition, % at 25 µM | hit rate 0.85% among 360,000 | AID 602438;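 active = inhibition or corrected inhibition above about 18%, plus a signal ratio from 0.5 to 1.5, limit read from the data, passing the limit was not always enough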
SKN-1 inh = inhibitors of C. elegans SKN-1. hit rate 0.49% among 360,000. AID 624304. C. elegans VP596 Pgst-4::GFP/RFP ratio, acrylamide-induced, 24 h. inhibition, % at 21.8 µM;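 active = interference check ratio from 0.5 to 1.5 plus GFP to RFP signal ratio inhibition reaching or exceeding a fixed threshold, cut at about 30% in these data, passing the limit was not always enough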
MEKK2mut PB1 HTS = signal of MEK5 binding to mutant human MEKK2 PB1 domain; bead flow cytometry, Alexa488-MEK5 binding to MEKK2 mutant; hit rate 0.35% among 290,000; AID 1530; percent response, % at 10 µM; in the data active = percent response above about 24%, passing the limit was not always enough
MEKK2wt PB1 HTS = raises or lowers MEK5 binding to wildtype human MEKK2 PB1 domain; Q9Y2U5; bead flow cytometry, Alexa488-MEK5 binding to MEKK2 WT; actives lie on both sides; binding response (% of control), % at 10 µM; hit rate 1.1% among 290,000; AID 1531; in the data active = binding response below about 67% or above about 130%
MEKK2wt confirm = raises or lowers MEK5 binding to wildtype human MEKK2, retest; shares compounds with MEKK3 PB1 HTS; AID 1892; binding response (% of control), % at 10 µM; hit rate 2.4% among 5,900; bead flow cytometry, Alexa488-MEK5 binding to MEKK2 WT; actives lie on both sides; in the data active = binding response below about 16% or above about 210%; inactive = in between
MEKK2mut-MEK5 = signal of MEK5 binding to mutant human MEKK2, retest; shares compounds with MEKK3 PB1 HTS; bead flow cytometry, Alexa488-MEK5 binding to MEKK2 mutant; percent response, % at 10 µM; hit rate 2% among 5,900; AID 1893; in the data active = percent response mostly above about 71%, no sharp cut-off; inactive = mostly below about 38%;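 also: higher means compound restores mutant binding toward wildtype level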
MEKK3-MEK5 inh = confirmation of inhibitors of MEK5 binding to human MEKK3. shares compounds with MEKK3 PB1 HTS. bead flow cytometry, Alexa488-MEK5 binding to MEKK3; hits give low values. binding response (% of control), % at 10 µM. hit rate 1.8% among 5,900;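 active = binding response below 72% of control, or above a set upper limit, though filed actives all read lower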;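 also: 100% = DMSO only wells and 0% = binding blocked by excess unlabeled MEK5; lower values mean stronger disruption of MEK5 binding to MEKK3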
Active calls of the source: *; [ ] = another dose, or the depositor's remark.

What do the screens show for `COc1ccc(/C=N/NC(=O)c2ccc(NC(=O)C3CCCCC3)cc2)cc1O`?
MEKK3 PB1 HTS: 100.0; CendR NRP1 mod: 0.3; SKN-1 inh: -8.4; MEKK2mut PB1 HTS: 3.0; MEKK2wt PB1 HTS: 103.0

What do the screens show for `CN1C(C)(C)CC(O)(C(=O)O)CC1(C)C`?
CendR NRP1 mod: 16.6; SKN-1 inh: 7.9

Results for COC(=O)C(Cc1c[nH]c2ccccc12)NC(=O)c1cccs1 (stereo not drawn) ?
MEKK3 PB1 HTS: 92.0; CendR NRP1 mod: -0.3; SKN-1 inh: 17.4; MEKK2mut PB1 HTS: -15.0; MEKK2wt PB1 HTS: 89.0

How did CCCCNc1c([N+](=O)[O-])cc(C(=O)O)cc1[N+](=O)[O-] do in these assays?
MEKK3 PB1 HTS: 138.0*; CendR NRP1 mod: -7.0; SKN-1 inh: 1.7; MEKK2mut PB1 HTS: 0.0; MEKK2wt PB1 HTS: 107.0; MEKK2wt confirm: 103.0; MEKK2mut-MEK5: 1.0; MEKK3-MEK5 inh: 102.0

How did CN1CCN(/N=C/c2ccc(N(C)c3ccccc3)cc2)CC1 do in these assays?
MEKK3 PB1 HTS: 103.0; CendR NRP1 mod: 8.1; SKN-1 inh: 68.6; MEKK2mut PB1 HTS: 10.0; MEKK2wt PB1 HTS: 115.0

How did CC(C)c1ccc(N(CC(=O)N2CCN(Cc3ccccc3)CC2)S(C)(=O)=O)cc1 do in these assays?
MEKK3 PB1 HTS: 100.0; CendR NRP1 mod: 8.2; SKN-1 inh: -4.6; MEKK2mut PB1 HTS: 0.0; MEKK2wt PB1 HTS: 98.0

What do the screens show for `CCc1nc2c(OCc3ccc(C#N)cc3)cccn2c1N(C)C(=O)c1cccs1`?
CendR NRP1 mod: 4.5; SKN-1 inh: 22.8

How did COc1cccc(OCCOCCOc2ccc(C)cc2[N+](=O)[O-])c1 do in these assays?
MEKK3 PB1 HTS: 146.0*; CendR NRP1 mod: 14.2; SKN-1 inh: -7.7; MEKK2mut PB1 HTS: 0.0; MEKK2wt PB1 HTS: 109.0; MEKK2wt confirm: 97.0; MEKK2mut-MEK5: -2.0; MEKK3-MEK5 inh: 102.0

What do the screens show for `Clc1cccc(CNCCNCc2cccc(Cl)c2)c1`?
MEKK3 PB1 HTS: 115.0; CendR NRP1 mod: -7.9; SKN-1 inh: 2.8; MEKK2mut PB1 HTS: 17.0; MEKK2wt PB1 HTS: 187.0*; MEKK2wt confirm: 161.0; MEKK2mut-MEK5: 37.0; MEKK3-MEK5 inh: 108.0

Results for O=C(C[n+]1cc(-c2ccc(Cl)cc2)n2c1CCC2)N1c2ccccc2Sc2ccccc21 ?
MEKK3 PB1 HTS: 100.0; CendR NRP1 mod: -7.7; SKN-1 inh: -9.2; MEKK2mut PB1 HTS: 29.0; MEKK2wt PB1 HTS: 157.0*; MEKK2wt confirm: 146.0; MEKK2mut-MEK5: 19.0; MEKK3-MEK5 inh: 103.0

Results for Cc1ccc(C)c(OCC(=O)N/N=C/c2ccc(N3CCOCC3)cc2)c1 ?
CendR NRP1 mod: 0.9; SKN-1 inh: -13.9

Results for COc1ccc(/C=C2\N=C(C)N(c3ccc4ccccc4c3)C2=O)cc1OC ?
MEKK3 PB1 HTS: 208.0*; CendR NRP1 mod: -17.6; SKN-1 inh: -11.1; MEKK2mut PB1 HTS: 2.0; MEKK2wt PB1 HTS: 102.0; MEKK2wt confirm: 96.0; MEKK2mut-MEK5: -4.0; MEKK3-MEK5 inh: 101.0

Results for O=S(Cc1ccccc1)Cc1ccccc1 ?
CendR NRP1 mod: 6.5; SKN-1 inh: -5.9

What do the screens show for `COc1cc(C(=O)Nc2ccc3nc(N4CCN(C)CC4)cc(C)c3c2)cc(OC)c1OC`?
MEKK3 PB1 HTS: 104.0; CendR NRP1 mod: 2.2; SKN-1 inh: 1.2; MEKK2mut PB1 HTS: 11.0; MEKK2wt PB1 HTS: 125.0

How did O=C(CCC(=O)CCN1CCCCC1)CCN1CCCCC1 do in these assays?
MEKK3 PB1 HTS: 102.0; CendR NRP1 mod: 9.2; SKN-1 inh: -37.9; MEKK2mut PB1 HTS: 32.0; MEKK2wt PB1 HTS: 175.0*; MEKK2wt confirm: 136.0; MEKK2mut-MEK5: 14.0; MEKK3-MEK5 inh: 97.0

Results for CCNC(=O)NC(=O)CSc1ccc(NC(C)=O)cc1 ?
MEKK3 PB1 HTS: 98.0; CendR NRP1 mod: 12.7; SKN-1 inh: -5.3; MEKK2mut PB1 HTS: 0.0; MEKK2wt PB1 HTS: 103.0

Bioassay records from PubChem.
